± gives the standard deviation.

What all share (experiment): peptide microarray binding signal (635 nm), min-max normalized on array (fraction of array maximum); higher = stronger binding
Holding throughout (conditions): peptide region: H3 20-32

Experiment [1] deals with T1, HaloTag-ATRX ADD domain (163-292).
T1 chain: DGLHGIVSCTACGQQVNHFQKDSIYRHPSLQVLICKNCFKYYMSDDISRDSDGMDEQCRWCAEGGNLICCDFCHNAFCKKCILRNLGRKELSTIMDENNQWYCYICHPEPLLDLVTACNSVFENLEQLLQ
The procedure, abridged:
(§1)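 Binding signal is the mean intensity of triplicate spots, min-max scaled within each library. Histone 13-mer peptide–cellulose conjugates were spotted in triplicate on nitrocellulose with a Cy3 tracer and blocked overnight at 4°C. Probing lasted 1 h at 4°C, either with biotin-labelled HaloTag reader fusions (10 nM to 1 μM) and streptavidin-Alexa Fluor 647 or with rabbit histone antibodies (1:10,000 to 1:2,000) and anti-rabbit Alexa 647. An Axon GenePix 4000B read signal at 635 nm and misprints at 532 nm.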

The target of experiment [2] is HaloTag-ING2 PHD (mouse Ing2 200-280). The procedure, abridged:
as §1

In experiment [3] the target is anti-H3K4me3 antibody ab8580. The procedure, abridged:
as §1

Experiment [4] concerns the target anti-H3K9me3 antibody ab8898. Summed up: as §1
[5] abbreviates: peptide modifications: H3K27me3 H3S28ph, binder concentration: 1:2,000 dilution.
The mark [6] stands for this setting: peptide modifications: H3K27me3 H3S28ph, binder concentration: 1:10,000 dilution.
Where [7] appears, read: peptide modifications: H3R26cit H3K27me1, binder concentration: 1:2,000 dilution.
The mark [8] stands for this setting: peptide modifications: H3R26cit H3K27me1, binder concentration: 1:10,000 dilution.
[9] abbreviates: peptide modifications: H3K27me3, binder concentration: 1:2,000 dilution.
Where [10] appears, read: peptide modifications: H3K27me3, binder concentration: 1:10,000 dilution.
The mark [11] stands for this setting: peptide modifications: H3R26cit H3K27ac, binder concentration: 1:2,000 dilution.
Setting [12] is: peptide modifications: H3R26cit H3K27ac, binder concentration: 1:10,000 dilution.
Where [13] appears, read: peptide modifications: H3R26me1 H3K27ac, binder concentration: 1:2,000 dilution.
Where [14] appears, read: peptide modifications: H3R26me1 H3K27ac, binder concentration: 1:10,000 dilution.
The mark [15] stands for this setting: peptide modifications: H3R26me1 H3K27me3, binder concentration: 1:2,000 dilution.
The mark [16] stands for this setting: peptide modifications: H3R26me1 H3K27me3, binder concentration: 1:10,000 dilution.
The mark [17] stands for this setting: peptide modifications: H3K27me1 H3S28ph, binder concentration: 1:2,000 dilution.
The mark [18] stands for this setting: peptide modifications: H3K27me1 H3S28ph, binder concentration: 1:10,000 dilution.
Setting [19] is: peptide modifications: H3R26me2a H3K27me1, binder concentration: 1:2,000 dilution.
The mark [20] stands for this setting: peptide modifications: H3R26me2a H3K27me1, binder concentration: 1:10,000 dilution.
The mark [21] stands for this setting: peptide modifications: H3R26me2a H3K27ac, binder concentration: 1:2,000 dilution.
Where [22] appears, read: peptide modifications: H3R26me2a H3K27ac, binder concentration: 1:10,000 dilution.
Where [23] appears, read: peptide modifications: H3K27ac, binder concentration: 1:2,000 dilution.
Where [24] appears, read: peptide modifications: H3K27ac, binder concentration: 1:10,000 dilution.

With LATKAARKSAPAT [H3 20-32 L A T K A A R Kme3 Sph A P A T], the “peptide microarray binding signal” value came to 0.00618 ± 0.00025 in experiment [1] (peptide modifications: H3K27me3 H3S28ph, binder concentration: 50 nM); 0.0125 ± 0.00027 in experiment [1] (peptide modifications: H3K27me3 H3S28ph, binder concentration: 500 nM); 0.0171 ± 0.0012 in experiment [2] (peptide modifications: H3K27me3 H3S28ph, binder concentration: 10 nM); 0.037 ± 0.0095 in experiment [2] (peptide modifications: H3K27me3 H3S28ph, binder concentration: 100 nM); 0.0312 ± 0.0057 in experiment [3] (setting [5]); 0.0191 ± 0.0066 in experiment [3] (setting [6]). Further, the figures for the “peptide microarray binding signal” value in experiment [4] (setting [5]) and in experiment [4] (setting [6]) were 0.104 ± 0.021 and 0.0474 ± 0.0052, respectively.
In the case of LATKAARKSAPAT [H3 20-32 L A T K A A Rcit Kme S A P A T], the “peptide microarray binding signal” value in experiment [1] (peptide modifications: H3R26cit H3K27me1, binder concentration: 50 nM) was found to be 0.0118 ± 0.0037; in experiment [1] (peptide modifications: H3R26cit H3K27me1, binder concentration: 500 nM), 0.011 ± 0.002; in experiment [2] (peptide modifications: H3R26cit H3K27me1, binder concentration: 10 nM), 0.0174 ± 0.00085; in experiment [2] (peptide modifications: H3R26cit H3K27me1, binder concentration: 100 nM) it was 0.0171 ± 0.0017; in experiment [3] (setting [7]) it was 0.00427 ± 0.00087; in experiment [3] (setting [8]), 0.00576 ± 0.00078. The “peptide microarray binding signal” value in experiment [4] (setting [7]) turned out to be 0.00346 ± 0.0001; in experiment [4] (setting [8]) it was 0.002249 ± 2.1e-05.
For LATKAARKSAPAT [H3 20-32 L A T K A A R Kme3 S A P A T], the “peptide microarray binding signal” value in experiment [1] (peptide modifications: H3K27me3, binder concentration: 50 nM) stood at 0.00602 ± 0.00022; in experiment [1] (peptide modifications: H3K27me3, binder concentration: 500 nM), 0.008 ± 0.00041; in experiment [2] (peptide modifications: H3K27me3, binder concentration: 10 nM), 0.0119 ± 0.00027; in experiment [2] (peptide modifications: H3K27me3, binder concentration: 100 nM), 0.0118 ± 0.00043; in experiment [3] (setting [9]), 0.0112 ± 0.0008; in experiment [3] (setting [10]) it was 0.00907 ± 0.0011. The “peptide microarray binding signal” value in experiment [4] (setting [9]) stood at 0.0533 ± 0.0049; in experiment [4] (setting [10]), 0.0225 ± 0.0027.
For LATKAARKSAPAT [H3 20-32 L A T K A A Rcit Kac S A P A T], the “peptide microarray binding signal” value in experiment [1] (peptide modifications: H3R26cit H3K27ac, binder concentration: 50 nM) worked out at 0.00486 ± 0.00011; in experiment [1] (peptide modifications: H3R26cit H3K27ac, binder concentration: 500 nM) it was 0.0109 ± 0.00038; in experiment [2] (peptide modifications: H3R26cit H3K27ac, binder concentration: 10 nM) it was 0.0232 ± 0.0013; in experiment [2] (peptide modifications: H3R26cit H3K27ac, binder concentration: 100 nM), 0.0235 ± 0.0022; in experiment [3] (setting [11]) it was 0.0101 ± 0.00075; in experiment [3] (setting [12]), 0.00553 ± 0.0019. Also, the “peptide microarray binding signal” value came out at 0.00415 ± 0.0003 in experiment [4] (setting [11]) and 0.00288 ± 4.3e-05 in experiment [4] (setting [12]).
As to LATKAARKSAPAT [H3 20-32 L A T K A A Rme Kac S A P A T], the “peptide microarray binding signal” value in experiment [1] (peptide modifications: H3R26me1 H3K27ac, binder concentration: 50 nM) was found to be 0.00429 ± 0.00036; in experiment [1] (peptide modifications: H3R26me1 H3K27ac, binder concentration: 500 nM) it was 0.0144 ± 0.0011; in experiment [2] (peptide modifications: H3R26me1 H3K27ac, binder concentration: 10 nM), 0.0271 ± 0.0026; in experiment [2] (peptide modifications: H3R26me1 H3K27ac, binder concentration: 100 nM) it was 0.0327 ± 0.0033; in experiment [3] (setting [13]) it was 0.00627 ± 0.0032; in experiment [3] (setting [14]), 0.00987 ± 0.00026. In addition, the “peptide microarray binding signal” value worked out at 0.0058 ± 0.00049 in experiment [4] (setting [13]) and 0.00306 ± 0.00012 in experiment [4] (setting [14]).
As for LATKAARKSAPAT [H3 20-32 L A T K A A Rme Kme3 S A P A T], the “peptide microarray binding signal” value in experiment [1] (peptide modifications: H3R26me1 H3K27me3, binder concentration: 50 nM) turned out to be 0.00668 ± 0.00028; in experiment [1] (peptide modifications: H3R26me1 H3K27me3, binder concentration: 500 nM), 0.019 ± 0.0018; in experiment [2] (peptide modifications: H3R26me1 H3K27me3, binder concentration: 10 nM), 0.0343 ± 0.0033; in experiment [2] (peptide modifications: H3R26me1 H3K27me3, binder concentration: 100 nM), 0.0417 ± 0.0052; in experiment [3] (setting [15]), 0.0743 ± 0.016; in experiment [3] (setting [16]), 0.0599 ± 0.0085. Moreover, the “peptide microarray binding signal” value was 0.162 ± 0.016 in experiment [4] (setting [15]) and 0.0985 ± 0.023 in experiment [4] (setting [16]).
In the case of LATKAARKSAPAT [H3 20-32 L A T K A A R Kme Sph A P A T], the “peptide microarray binding signal” value in experiment [1] (peptide modifications: H3K27me1 H3S28ph, binder concentration: 50 nM) came out at 0.00502 ± 0.00011; in experiment [1] (peptide modifications: H3K27me1 H3S28ph, binder concentration: 500 nM) it was 0.00762 ± 0.00035; in experiment [2] (peptide modifications: H3K27me1 H3S28ph, binder concentration: 10 nM), 0.0135 ± 0.00073; in experiment [2] (peptide modifications: H3K27me1 H3S28ph, binder concentration: 100 nM), 0.0189 ± 0.00035; in experiment [3] (setting [17]), 0.00485 ± 0.0004; in experiment [3] (setting [18]), 0.00519 ± 0.00023. For the same molecule, the “peptide microarray binding signal” value worked out at 0.00263 ± 0.00013 in experiment [4] (setting [17]) and 0.00277 ± 0.00013 in experiment [4] (setting [18]).
As for LATKAARKSAPAT [H3 20-32 L A T K A A Rme2a Kme S A P A T], the “peptide microarray binding signal” value in experiment [1] (peptide modifications: H3R26me2a H3K27me1, binder concentration: 50 nM) was 0.00489 ± 1.8e-05; in experiment [1] (peptide modifications: H3R26me2a H3K27me1, binder concentration: 500 nM) it was 0.00571 ± 0.00016; in experiment [2] (peptide modifications: H3R26me2a H3K27me1, binder concentration: 10 nM) it was 0.0113; in experiment [2] (peptide modifications: H3R26me2a H3K27me1, binder concentration: 100 nM), 0.0169 ± 0.00094; in experiment [3] (setting [19]), 0.00704 ± 0.00042; in experiment [3] (setting [20]) it was 0.00879 ± 0.00091. Moreover, the “peptide microarray binding signal” value in experiment [4] (setting [19]) stood at 0.00356 ± 0.00021; in experiment [4] (setting [20]) it was 0.00236 ± 3.7e-05.
In the case of LATKAARKSAPAT [H3 20-32 L A T K A A Rme2a Kac S A P A T], the “peptide microarray binding signal” value came to 0.00467 ± 0.00027 in experiment [1] (peptide modifications: H3R26me2a H3K27ac, binder concentration: 50 nM); 0.0126 ± 0.0011 in experiment [1] (peptide modifications: H3R26me2a H3K27ac, binder concentration: 500 nM); 0.0197 ± 0.0013 in experiment [2] (peptide modifications: H3R26me2a H3K27ac, binder concentration: 10 nM); 0.0246 ± 0.0016 in experiment [2] (peptide modifications: H3R26me2a H3K27ac, binder concentration: 100 nM); 0.00936 ± 0.0018 in experiment [3] (setting [21]); 0.0107 ± 0.00049 in experiment [3] (setting [22]). The “peptide microarray binding signal” value in experiment [4] (setting [21]) was 0.00763 ± 0.0006; in experiment [4] (setting [22]), 0.00565 ± 0.00056.
In the case of LATKAARKSAPAT [H3 20-32 L A T K A A R Kac S A P A T], the “peptide microarray binding signal” value in experiment [1] (peptide modifications: H3K27ac, binder concentration: 50 nM) turned out to be 0.00542 ± 6.7e-05; in experiment [1] (peptide modifications: H3K27ac, binder concentration: 500 nM), 0.00819 ± 0.00035; in experiment [2] (peptide modifications: H3K27ac, binder concentration: 10 nM), 0.013 ± 0.00049; in experiment [2] (peptide modifications: H3K27ac, binder concentration: 100 nM), 0.0498 ± 0.05; in experiment [3] (setting [23]), 0.00461 ± 0.00054; in experiment [3] (setting [24]), 0.00508 ± 0.00032. Further, the “peptide microarray binding signal” value in experiment [4] (setting [23]) came out at 0.00281 ± 0.00022; in experiment [4] (setting [24]), 0.002652 ± 2.3e-05.
